# Source: PubChem BioAssay (NCATS)
# Inconclusive results are not listed. Where a call stands in place of a potency, no number is given. Active and inactive are the calls of the source. Unless noted, calls come from the whole dose curve; as a rule, active = well fitted curve in the direction sought with a large enough effect; inconclusive = small, poorly fitted or top-dose-only effect, or another doubt; inactive = no such curve, though single readings can be large; an effect the other way counts as inactive or inconclusive.
# How the values were obtained:
# [1] = molecular target: T1, Hexokinase-4 (Homo sapiens) + Glucokinase regulatory protein (Homo sapiens) (UniProt P35557+Q14397); assay: qHTS assay for inhibitors of recombinant human GCK-GKRP interaction: Diaphorase-coupled assay (AID 743205)
# Procedure, shortened: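 25 mM Hepes pH 7.6, 5 mM glucose, 0.4 mM ATP, 4 U/ml G6PDH; 10 nM each GST-GCK/FLAG-GKRP. Kinetic fluorescence read, 1/min × 30 min. Normalized: DMSO ± enzyme = max/min.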
# [2] = molecular target: T1, Hexokinase-4 (Homo sapiens) + Glucokinase regulatory protein (Homo sapiens); assay: qHTS assay for inhibitors of recombinant human GCK-GKRP interaction: ADP-Glo assay (AID 743206)
# Procedure, shortened: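 GST-GCK and FLAG-GKRP (15 nM each in the dispensed mix, with 2 uM S6P) react with 0.4 mM ATP and 5 mM glucose (final) in Hepes pH 7.6 for 60 min at room temperature. ADP is measured by ADP-Glo luminescence.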
# [3] = molecular target: T1, Hexokinase-4 (Homo sapiens) + Glucokinase regulatory protein (Homo sapiens); assay: qHTS assay for inhibitors of recombinant human GCK-GKRP interaction: HTRF assay (AID 743207)
# Procedure, shortened: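 5 nM GST-GCK + 5 nM FLAG-GKRP + 2 uM S6P, pH 7.1 buffer (25 mM Hepes, 2 mM MgCl2, 25 mM KCl, 1 mM DTT, Tween/BSA); pin-transferred cpd; anti-FLAG XL665/anti-GST K; 60 min RT; HTRF.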
# [4] = qHTS Assay for Identifying Gametocytocidal Compounds (AID 743244); note: potency is the fitted concentration of half-maximal effect;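 for max response: actives lower the fluorescent signal which means gametocytes are killed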; conditions: P. falciparum 3D7 stage III-V gametocytes, alamarBlue, 72 h; max response: stronger effect = lower value
# Procedure, shortened: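 Viability read-out was resazurin reduction (alamarBlue, 24 h) measured at Ex 525/Em 598 nm. Beforehand, late-stage (III-V) 3D7 P. falciparum gametocytes at 20,000 cells/well were incubated with compound 72 h at 37C under 5% CO2.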
# [5] = qHTS assay for measurement of the activity of small molecule inhibitors on Zika virus induced Caspase-3 activity in human iPSC derived neural progenitor cells (hNPCs) (AID 1224857); note: nearly all actives have a fitted effect of over 65% in size; note: potency is the fitted concentration of half-maximal effect
# Procedure, shortened: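 Percent inhibition of virus-induced caspase-3/7 luminescence (Caspase-Glo), scaled between uninfected cells and Zika-infected cells. hNPCs received compound 1 hr before ZIKV at 2 FFU/cell, with 6 hours infection at 37 C.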
# [6] = qHTS assay for measurement of the activity of small molecule inhibitors on Zika virus induced Caspase-3 activity in human astrocytoma cells (AID 1224859)
# Procedure, shortened: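 Luminescent caspase-3/7 read-out (30 min reagent, room temperature) in human SNB-19 cells infected 6 h with ZIKV (2 FFU/cell) after 1 h compound pre-incubation; Data were normalised to uninfected and infected wells.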
# [7] = qHTS assay for cell viability of the p53RE-bla HCT-116 cell line (AID 743292); note: nearly all actives have a fitted effect of over 55% in size
# Procedure, shortened: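 In this qHTS counter-screen, metabolically competent p53RE-bla HCT-116 cells were counted via their ATP content. Compounds were applied for 16 h at 37 C and luciferase-coupled luminescence was measured.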
# [8] = qHTS assay to identify small molecule inhibitors of chordoma cells - UCH-1 (AID 1259355); note: nearly all actives have a fitted effect of over 55% in size
# Procedure, shortened: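 Cells (800/well) were seeded and left overnight at 37 C, 5% CO2, then treated with drugs at 15 concentrations plus a combination mix of auranofin, camptothecin, doxorubicin, rubitecan and topotecan. Viability after 48hr was read by CellTiter-Glo luminescence.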
# [9] = qHTS assay to identify small molecule inhibitors of chordoma cells - UCH-2 (AID 1259356)
# [10] = qHTS assay for cell viability of HEK293 cells (AID 743288); conditions: ATP luminescence (CellTiter-Glo), 18 h; max response: stronger effect = lower value; note: nearly all actives have a fitted effect of over 50% in size
# Procedure, shortened: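 HEK293 parental, 2,000 cells/well; ≥5 h pre-incubation 37 C; pintool compound addition; 18 h, 37 C; CellTiter-Glo 30 min RT; luminescence read.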
# [11] = qHTS profiling for inhibitors of Plasmodium falciparum (3D7) proliferation (AID 743322);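 note: infected erythrocytes exposed to compound for 72 h before lysis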; conditions: P. falciparum 3D7 proliferation; at 28.7 µM (top of the series) unless noted
# Procedure, shortened: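 Erythrocytes infected with P. falciparum (0.3% parasitemia, 2.5% hematocrit) incubated with compounds 72 h at 37 C, 5% CO2. Lysis with saponin/Triton buffer containing SYBR Green I, overnight at room temperature in the dark; DNA fluorescence (485/535 nm) normalised to 0.29 uM artemisinin and DMSO.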
# [12] = qHTS profiling for inhibitors of Plasmodium falciparum (DD2) proliferation (AID 743323; call rule not given here); conditions: lower = more inhibition; at 28.7 µM (top of the series) unless noted
# Procedure, shortened: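 SYBR Green fluorescence (ex 485, em 535 nm) of lysed cultures gives parasite DNA content; wells normalized to artemisinin (0.29 uM) and DMSO controls. Infected red cells: 0.3% parasitemia, 2.5% hematocrit, 72 h, 37 C.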
# [13] = qHTS profiling for inhibitors of Plasmodium falciparum (HB3) proliferation (AID 743324); conditions: Plasmodium falciparum HB3 blood-stage proliferation; at 28.7 µM (top of the series) unless noted
# Procedure, shortened: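 P. falciparum HB3 grown in erythrocytes (0.3% parasitemia, 2.5% hematocrit final) with compound for 72 h at 37 C, 5% CO2. Parasite DNA detected by SYBR Green after saponin/triton lysis overnight; normalized to 0.29 uM artemisinin and DMSO.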
# [14] = Identifying Small Molecule Inhibitors of Pancreatic Cancer Stem Cells (SN12C, Adherent) (AID 1259358);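 note: potency is the fitted concentration of half-maximal effect; cell survival measured after 48 h of compound exposure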
# Procedure, shortened: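 Monolayer and spheroid cultures are compared. Spheroids form over 14 days in stem cell medium on hydrogel-coated low-attachment plates, then are exposed to compound for 48 h before CellTiter-Glo luminescence.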
# [15] = Identifying Small Molecule Inhibitors of Pancreatic Cancer Stem Cells (Panc1, Spheroid) (AID 1259359); conditions: Panc1 spheroid cancer stem cell viability;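 note: potency is the fitted concentration of half-maximal effect; compound exposure lasted 48 h before reading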
# Procedure, shortened: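 Luminescent ATP readout (CellTiter-Glo) quantifies surviving cells after a 48 h drug incubation. Normalization uses DMSO wells as no inhibition and media-only wells as full inhibition; bortezomib served as positive control.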
# T1 sequence (P35557 whole entry, looked up): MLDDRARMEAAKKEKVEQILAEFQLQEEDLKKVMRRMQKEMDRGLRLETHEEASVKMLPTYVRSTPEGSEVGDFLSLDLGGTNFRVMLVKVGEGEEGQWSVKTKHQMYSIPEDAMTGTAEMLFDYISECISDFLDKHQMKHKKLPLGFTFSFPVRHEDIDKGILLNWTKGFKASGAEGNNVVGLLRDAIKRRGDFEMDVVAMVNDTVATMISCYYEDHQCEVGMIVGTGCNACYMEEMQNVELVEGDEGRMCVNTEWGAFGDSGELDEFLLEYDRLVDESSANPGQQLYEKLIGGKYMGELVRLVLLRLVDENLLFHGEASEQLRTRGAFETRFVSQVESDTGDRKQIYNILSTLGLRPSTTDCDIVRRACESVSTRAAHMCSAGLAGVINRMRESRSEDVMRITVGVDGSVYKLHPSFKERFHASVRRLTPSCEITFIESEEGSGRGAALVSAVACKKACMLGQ
# T1 sequence (Q14397 whole entry, looked up): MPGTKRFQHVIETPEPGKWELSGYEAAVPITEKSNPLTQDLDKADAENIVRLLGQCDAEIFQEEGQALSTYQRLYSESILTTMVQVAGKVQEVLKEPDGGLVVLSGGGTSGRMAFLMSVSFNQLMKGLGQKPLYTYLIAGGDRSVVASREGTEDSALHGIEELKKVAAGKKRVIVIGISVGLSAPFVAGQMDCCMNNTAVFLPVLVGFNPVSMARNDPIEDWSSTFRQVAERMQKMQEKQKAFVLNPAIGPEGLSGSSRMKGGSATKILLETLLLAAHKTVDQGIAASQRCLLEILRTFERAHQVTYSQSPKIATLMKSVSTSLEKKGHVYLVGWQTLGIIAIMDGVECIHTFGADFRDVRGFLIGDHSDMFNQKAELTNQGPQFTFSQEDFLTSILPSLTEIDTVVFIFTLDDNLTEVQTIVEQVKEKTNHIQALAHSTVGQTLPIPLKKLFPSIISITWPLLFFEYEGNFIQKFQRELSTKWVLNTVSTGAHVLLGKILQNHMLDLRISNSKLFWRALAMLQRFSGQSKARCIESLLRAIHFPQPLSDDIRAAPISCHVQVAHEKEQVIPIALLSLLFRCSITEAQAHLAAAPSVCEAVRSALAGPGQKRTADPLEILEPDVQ
structure (smiles),measurement,setting,value
COc1ccccc1CNCCCCCCNCCCCCCCCNCCCCCCNCc1ccccc1OC,outcome,[1],inactive
same,Potency,[2],inactive
same,Potency,[3],inactive
same,Potency,[4],1 µM (active)
same,Potency,[5],inactive
same,Potency,[6],inactive
Oc1ccccc1O,outcome,[1],inactive
same,Potency,[2],inactive
same,Potency,[3],inactive
same,Potency,[7],inactive
same,Potency,[5],inactive
same,Potency,[6],inactive
COc1cc(SC)ccc1C(=O)N1CCC(Cc2ccccc2)CC1,outcome,[1],inactive
same,Potency,[2],inactive
same,Potency,[3],inactive
same,max response,[4],12.7% (inactive)
same,Potency,[5],inactive
same,Potency,[6],inactive
NCCCS(=O)(=O)O,outcome,[1],inactive
same,Potency,[2],inactive
same,Potency,[3],inactive
same,max response,[4],2.49% (inactive)
same,Potency,[5],inactive
same,Potency,[6],inactive
COc1cc2c(CCNC(C)=O)c[nH]c2cc1Cl,outcome,[1],inactive
same,Potency,[2],inactive
same,Potency,[3],inactive
same,max response,[4],6.49% (inactive)
same,Potency,[5],inactive
same,Potency,[6],inactive
O=C(O)CC1CCCc2ccccc2C1O (configuration not stated),outcome,[1],inactive
same,Potency,[2],inactive
same,Potency,[3],inactive
same,max response,[4],12.4% (inactive)
same,Potency,[5],inactive
same,Potency,[6],inactive
C#C[C@]1(O)CC[C@H]2[C@@H]3CCC4=Cc5oncc5CC4(C)[C@H]3CCC21C (some centres not stated),outcome,[1],inactive
same,Potency,[2],inactive
same,Potency,[3],inactive
same,max response,[4],25.1% (inactive)
same,Potency,[5],inactive
same,Potency,[6],inactive
O=c1[nH]c2ccccc2n1CCCN1CCN(C(c2ccccc2)c2ccccc2)CC1,max response,[4],14.5% (inactive)
same,Potency,[5],inactive
same,Potency,[8],inactive
same,Potency,[9],inactive
O=C(O)c1cc([N+](=O)[O-])ccc1NCCCc1ccccc1,outcome,[1],inactive
same,Potency,[2],inactive
same,Potency,[3],inactive
same,max response,[4],5.5% (inactive)
same,Potency,[5],10 µM (active)
CCCCC1C(=O)N(c2ccccc2)N(c2ccc(O)cc2)C1=O (configuration not stated),Potency,[6],inactive
same,Potency,[8],inactive
same,Potency,[9],inactive
COC(=O)c1nc(Cl)c(Cl)nc1N,Potency,[6],inactive
N=c1ccn2c(n1)O[C@H]1[C@H](O)[C@@H](CO)O[C@H]12,outcome,[1],inactive
same,Potency,[2],inactive
same,Potency,[3],inactive
same,max response,[4],8.89% (inactive)
same,Potency,[6],inactive
same,Potency,[8],inactive
same,Potency,[9],inactive
CC1(C)S[C@@H]2[C@H](NC(=O)[C@H](N)c3ccccc3)C(=O)N2[C@H]1C(=O)O,max response,[4],0.735% (inactive)
same,max response,[10],1.44% (inactive)
same,Potency,[7],inactive
same,Potency,[5],inactive
CCCCCCCC/C=C/C(=O)O,Potency,[6],inactive
C=CCc1cccc(/C=N/NC(=O)CN2CCN(Cc3ccccc3)CC2)c1O,Potency,[4],29.6 µM (active)
same,remaining parasite growth % (stronger effect = lower value),[11],16.2%
same,"activity, percent of control",[12],11.8%
same,"remaining proliferation (% of control), lower = more inhibition",[13],9.08%
same,Potency,[5],inactive
same,Potency,[14],10.5 µM (active)
same,Potency,[15],26.4 µM (active)
O=C(CS)Nc1ccccc1,Potency,[6],inactive
COc1ccnc2c1CCCCC2S(=O)c1nc2ccccc2[nH]1 (configuration not stated),Potency,[6],inactive
N=C(N)N,max response,[4],-3.24% (inactive)
same,Potency,[5],inactive
CO/N=C(\C(=O)N[C@@H]1C(=O)N2C(C(=O)O)=C(COC(C)=O)CS[C@H]12)c1csc(N)n1 (stereo in doubt),max response,[4],12.7% (inactive)
same,Potency,[5],inactive
same,Potency,[8],inactive
same,Potency,[9],inactive
